Drawing on ChEMBL document CHEMBL1961873, “Compounds: GSK PKIS; Assays: Nanosyn kinase panel” (2012), this text covers inhibition for 7 molecules.

The target in assay [1] is T1, Ephrin type-B receptor 2 (Homo sapiens) (UniProt P29323).
T1 sequence (whole entry): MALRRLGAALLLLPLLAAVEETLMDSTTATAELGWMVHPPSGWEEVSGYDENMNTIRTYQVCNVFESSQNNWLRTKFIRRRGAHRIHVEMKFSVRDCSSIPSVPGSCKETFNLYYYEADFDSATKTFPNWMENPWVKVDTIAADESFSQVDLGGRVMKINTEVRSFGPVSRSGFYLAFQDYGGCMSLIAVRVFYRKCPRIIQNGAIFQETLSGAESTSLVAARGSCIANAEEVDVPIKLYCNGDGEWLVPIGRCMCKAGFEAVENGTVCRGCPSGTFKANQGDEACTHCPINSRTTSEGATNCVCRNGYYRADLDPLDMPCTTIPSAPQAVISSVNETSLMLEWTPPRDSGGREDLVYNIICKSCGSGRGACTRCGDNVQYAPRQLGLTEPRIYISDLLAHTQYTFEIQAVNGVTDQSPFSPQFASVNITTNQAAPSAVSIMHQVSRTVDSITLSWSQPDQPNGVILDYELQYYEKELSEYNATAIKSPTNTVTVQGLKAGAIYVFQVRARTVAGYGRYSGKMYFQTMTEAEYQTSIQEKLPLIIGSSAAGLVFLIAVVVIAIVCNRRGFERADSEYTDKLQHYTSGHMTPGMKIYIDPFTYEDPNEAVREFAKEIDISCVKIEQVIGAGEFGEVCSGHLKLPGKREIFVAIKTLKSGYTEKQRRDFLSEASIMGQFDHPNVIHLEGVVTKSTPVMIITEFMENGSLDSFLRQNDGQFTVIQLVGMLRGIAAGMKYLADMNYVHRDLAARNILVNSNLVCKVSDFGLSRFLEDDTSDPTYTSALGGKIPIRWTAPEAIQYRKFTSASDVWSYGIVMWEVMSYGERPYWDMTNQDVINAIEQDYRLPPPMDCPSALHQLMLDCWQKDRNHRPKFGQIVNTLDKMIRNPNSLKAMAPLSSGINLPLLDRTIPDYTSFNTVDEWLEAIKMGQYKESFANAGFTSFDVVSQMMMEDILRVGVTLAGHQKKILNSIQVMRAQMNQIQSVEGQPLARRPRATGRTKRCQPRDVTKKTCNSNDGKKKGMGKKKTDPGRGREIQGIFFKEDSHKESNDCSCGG
The conditions noted are these: at 1 µM.

The target of assay [2] is T2, Ephrin type-B receptor 3 (Homo sapiens) (UniProt P54753).
T2 sequence (whole entry): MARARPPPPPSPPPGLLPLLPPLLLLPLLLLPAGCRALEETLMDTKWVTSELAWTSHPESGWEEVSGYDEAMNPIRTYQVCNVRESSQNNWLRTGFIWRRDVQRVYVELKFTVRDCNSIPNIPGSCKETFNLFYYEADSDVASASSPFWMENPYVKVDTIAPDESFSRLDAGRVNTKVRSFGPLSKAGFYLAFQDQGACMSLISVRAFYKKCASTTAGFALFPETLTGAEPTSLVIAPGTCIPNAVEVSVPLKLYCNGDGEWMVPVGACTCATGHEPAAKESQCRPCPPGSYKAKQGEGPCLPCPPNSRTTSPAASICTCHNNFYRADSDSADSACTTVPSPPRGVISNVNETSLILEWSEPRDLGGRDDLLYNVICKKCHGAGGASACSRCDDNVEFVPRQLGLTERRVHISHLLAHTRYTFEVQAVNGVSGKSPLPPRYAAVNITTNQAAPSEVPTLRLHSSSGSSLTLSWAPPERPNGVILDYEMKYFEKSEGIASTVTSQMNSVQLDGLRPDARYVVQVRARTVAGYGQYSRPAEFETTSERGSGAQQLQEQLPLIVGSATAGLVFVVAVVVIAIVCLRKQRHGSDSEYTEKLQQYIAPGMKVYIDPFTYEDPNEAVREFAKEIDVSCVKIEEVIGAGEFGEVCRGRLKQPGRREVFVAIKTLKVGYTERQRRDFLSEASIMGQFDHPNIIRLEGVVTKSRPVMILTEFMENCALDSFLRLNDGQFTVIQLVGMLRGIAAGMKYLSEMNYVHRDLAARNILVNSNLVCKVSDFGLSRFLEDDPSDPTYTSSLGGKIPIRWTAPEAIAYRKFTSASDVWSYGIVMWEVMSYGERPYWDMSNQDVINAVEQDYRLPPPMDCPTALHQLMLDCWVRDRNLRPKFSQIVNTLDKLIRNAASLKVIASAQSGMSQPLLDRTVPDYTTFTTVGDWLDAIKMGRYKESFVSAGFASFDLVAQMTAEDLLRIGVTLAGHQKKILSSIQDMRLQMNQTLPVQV
The settings on record: at 0.1 µM.

In assay [3] the target is T2, Ephrin type-B receptor 3 (Homo sapiens). The conditions noted are these: at 1 µM.
Assay [4] addresses T3, Ephrin type-B receptor 4 (Homo sapiens) (UniProt P54760).
T3 sequence (whole entry): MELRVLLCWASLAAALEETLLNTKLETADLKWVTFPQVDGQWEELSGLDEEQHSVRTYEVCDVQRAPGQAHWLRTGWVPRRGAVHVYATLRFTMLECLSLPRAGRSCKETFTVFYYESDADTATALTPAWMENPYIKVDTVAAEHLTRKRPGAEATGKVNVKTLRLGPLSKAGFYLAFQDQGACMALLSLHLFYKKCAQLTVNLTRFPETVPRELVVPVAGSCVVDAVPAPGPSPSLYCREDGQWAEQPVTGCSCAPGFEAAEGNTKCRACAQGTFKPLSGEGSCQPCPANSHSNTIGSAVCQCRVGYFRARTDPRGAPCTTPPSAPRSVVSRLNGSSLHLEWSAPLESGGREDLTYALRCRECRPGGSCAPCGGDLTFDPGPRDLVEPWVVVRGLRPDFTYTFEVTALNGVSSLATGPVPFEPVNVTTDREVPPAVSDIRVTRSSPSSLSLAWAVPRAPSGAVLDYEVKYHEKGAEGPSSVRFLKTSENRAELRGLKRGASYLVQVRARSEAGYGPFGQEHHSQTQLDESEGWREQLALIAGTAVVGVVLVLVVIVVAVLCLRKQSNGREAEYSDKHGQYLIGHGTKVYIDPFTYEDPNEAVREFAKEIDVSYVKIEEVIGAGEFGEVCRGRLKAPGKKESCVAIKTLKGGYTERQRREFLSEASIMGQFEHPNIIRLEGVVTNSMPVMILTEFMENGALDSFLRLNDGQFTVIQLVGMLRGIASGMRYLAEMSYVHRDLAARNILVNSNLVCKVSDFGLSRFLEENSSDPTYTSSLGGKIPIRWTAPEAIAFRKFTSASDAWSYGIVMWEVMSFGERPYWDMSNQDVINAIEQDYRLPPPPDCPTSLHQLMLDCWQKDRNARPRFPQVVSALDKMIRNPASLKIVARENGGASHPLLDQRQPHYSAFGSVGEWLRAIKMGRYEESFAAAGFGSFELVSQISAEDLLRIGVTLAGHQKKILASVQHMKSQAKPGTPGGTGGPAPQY
The settings on record: at 0.1 µM.

For assay [5], the target named is T3, Ephrin type-B receptor 4 (Homo sapiens). The settings on record: at 1 µM.
Assay [6] addresses Receptor tyrosine-protein kinase erbB-2 (Homo sapiens) (UniProt P04626). The settings on record: at 0.1 µM.
For assay [7] the target is unchanged. The settings on record: at 1 µM.
In assay [8] the target is Receptor tyrosine-protein kinase erbB-4 (Homo sapiens) (UniProt Q15303). The conditions noted are these: at 0.1 µM.
Receptor tyrosine-protein kinase erbB-4 (Homo sapiens), sequence (Q15303 whole entry): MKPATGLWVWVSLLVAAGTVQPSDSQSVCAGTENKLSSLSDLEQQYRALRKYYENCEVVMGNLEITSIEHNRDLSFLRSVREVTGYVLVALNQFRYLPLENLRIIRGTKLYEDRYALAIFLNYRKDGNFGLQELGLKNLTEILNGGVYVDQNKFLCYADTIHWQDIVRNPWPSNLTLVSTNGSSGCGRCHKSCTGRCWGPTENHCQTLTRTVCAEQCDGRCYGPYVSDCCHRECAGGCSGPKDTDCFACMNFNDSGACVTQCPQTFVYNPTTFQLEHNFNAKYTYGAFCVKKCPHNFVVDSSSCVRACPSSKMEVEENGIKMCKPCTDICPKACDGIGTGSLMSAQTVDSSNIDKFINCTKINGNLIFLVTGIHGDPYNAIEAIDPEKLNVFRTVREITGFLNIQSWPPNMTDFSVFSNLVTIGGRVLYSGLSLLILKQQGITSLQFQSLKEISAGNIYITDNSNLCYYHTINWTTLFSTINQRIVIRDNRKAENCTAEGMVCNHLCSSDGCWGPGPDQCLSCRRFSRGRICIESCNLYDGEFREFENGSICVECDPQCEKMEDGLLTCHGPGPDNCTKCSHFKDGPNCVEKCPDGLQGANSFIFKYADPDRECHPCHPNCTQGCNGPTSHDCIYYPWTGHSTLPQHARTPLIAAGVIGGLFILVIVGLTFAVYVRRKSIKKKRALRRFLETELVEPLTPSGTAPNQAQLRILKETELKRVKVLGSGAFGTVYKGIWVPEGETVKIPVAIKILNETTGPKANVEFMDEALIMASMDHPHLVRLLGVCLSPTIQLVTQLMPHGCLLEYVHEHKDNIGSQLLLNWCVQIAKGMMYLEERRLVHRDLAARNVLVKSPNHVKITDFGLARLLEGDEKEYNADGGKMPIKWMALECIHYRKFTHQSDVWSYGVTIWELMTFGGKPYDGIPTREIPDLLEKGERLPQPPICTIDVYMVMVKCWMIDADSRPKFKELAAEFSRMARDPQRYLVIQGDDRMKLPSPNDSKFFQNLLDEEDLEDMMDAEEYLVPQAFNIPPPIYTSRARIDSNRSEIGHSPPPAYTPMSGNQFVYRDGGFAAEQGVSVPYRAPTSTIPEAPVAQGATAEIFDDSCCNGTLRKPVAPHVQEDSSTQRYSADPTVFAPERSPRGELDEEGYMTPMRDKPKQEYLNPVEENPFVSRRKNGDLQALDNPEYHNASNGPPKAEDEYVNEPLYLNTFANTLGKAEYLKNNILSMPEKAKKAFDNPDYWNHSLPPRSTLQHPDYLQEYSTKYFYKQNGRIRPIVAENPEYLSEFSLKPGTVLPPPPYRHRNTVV
Assay [9] has the same target. The conditions noted are these: at 1 µM.
Assay [10] deals with Tyrosine-protein kinase Fer (Homo sapiens) (UniProt P16591). The conditions noted are these: at 0.1 µM.
Tyrosine-protein kinase Fer (Homo sapiens), sequence (P16591 whole entry, looked up): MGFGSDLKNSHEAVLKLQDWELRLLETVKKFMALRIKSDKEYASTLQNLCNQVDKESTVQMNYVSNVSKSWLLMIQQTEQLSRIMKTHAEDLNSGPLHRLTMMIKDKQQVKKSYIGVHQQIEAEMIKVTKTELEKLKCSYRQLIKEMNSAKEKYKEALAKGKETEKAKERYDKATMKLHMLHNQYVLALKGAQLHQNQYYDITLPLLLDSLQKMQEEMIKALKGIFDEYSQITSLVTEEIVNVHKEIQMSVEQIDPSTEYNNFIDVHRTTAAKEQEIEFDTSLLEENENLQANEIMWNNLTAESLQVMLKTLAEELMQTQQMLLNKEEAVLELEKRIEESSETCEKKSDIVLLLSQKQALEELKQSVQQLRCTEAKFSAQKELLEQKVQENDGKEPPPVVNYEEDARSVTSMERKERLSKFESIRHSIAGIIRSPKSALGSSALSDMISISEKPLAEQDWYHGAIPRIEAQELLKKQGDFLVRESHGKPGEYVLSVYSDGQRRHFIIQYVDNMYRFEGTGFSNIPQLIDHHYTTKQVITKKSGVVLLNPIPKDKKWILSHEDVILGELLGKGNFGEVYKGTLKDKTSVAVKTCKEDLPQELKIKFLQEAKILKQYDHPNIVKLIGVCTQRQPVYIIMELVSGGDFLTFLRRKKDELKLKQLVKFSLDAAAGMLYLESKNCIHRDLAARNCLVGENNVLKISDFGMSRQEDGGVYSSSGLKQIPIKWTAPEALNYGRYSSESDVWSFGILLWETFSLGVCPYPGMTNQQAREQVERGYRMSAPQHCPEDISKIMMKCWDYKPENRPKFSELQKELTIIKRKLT
For assay [11] the target is unchanged. The settings on record: at 1 µM.
Assay [12] concerns the target Tyrosine-protein kinase Fes/Fps (Homo sapiens) (UniProt P07332). The conditions noted are these: at 0.1 µM.
Assay [13] has the same target. The conditions noted are these: at 1 µM.
In assay [14] the target is Fibroblast growth factor receptor 1 (Homo sapiens) (UniProt P11362). The settings on record: at 0.1 µM.
For assay [15] the target is unchanged. The conditions noted are these: at 1 µM.
Assay [16] addresses Fibroblast growth factor receptor 2 (Homo sapiens) (UniProt P21802). The conditions noted are these: at 0.1 µM.
The target is the same in assay [17]. The settings on record: at 1 µM.
The target of assay [18] is Fibroblast growth factor receptor 3 (Homo sapiens) (UniProt P22607). The settings on record: at 0.1 µM.
Assay [19] shares this target. The conditions noted are these: at 1 µM.
The target of assay [20] is Fibroblast growth factor receptor 4 (Homo sapiens) (UniProt P22455). The conditions noted are these: at 0.1 µM.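 Note: values are mean percent inhibition of FGFR4.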

Fibroblast growth factor receptor 2 (Homo sapiens), sequence (P21802 22-821 limits assumed): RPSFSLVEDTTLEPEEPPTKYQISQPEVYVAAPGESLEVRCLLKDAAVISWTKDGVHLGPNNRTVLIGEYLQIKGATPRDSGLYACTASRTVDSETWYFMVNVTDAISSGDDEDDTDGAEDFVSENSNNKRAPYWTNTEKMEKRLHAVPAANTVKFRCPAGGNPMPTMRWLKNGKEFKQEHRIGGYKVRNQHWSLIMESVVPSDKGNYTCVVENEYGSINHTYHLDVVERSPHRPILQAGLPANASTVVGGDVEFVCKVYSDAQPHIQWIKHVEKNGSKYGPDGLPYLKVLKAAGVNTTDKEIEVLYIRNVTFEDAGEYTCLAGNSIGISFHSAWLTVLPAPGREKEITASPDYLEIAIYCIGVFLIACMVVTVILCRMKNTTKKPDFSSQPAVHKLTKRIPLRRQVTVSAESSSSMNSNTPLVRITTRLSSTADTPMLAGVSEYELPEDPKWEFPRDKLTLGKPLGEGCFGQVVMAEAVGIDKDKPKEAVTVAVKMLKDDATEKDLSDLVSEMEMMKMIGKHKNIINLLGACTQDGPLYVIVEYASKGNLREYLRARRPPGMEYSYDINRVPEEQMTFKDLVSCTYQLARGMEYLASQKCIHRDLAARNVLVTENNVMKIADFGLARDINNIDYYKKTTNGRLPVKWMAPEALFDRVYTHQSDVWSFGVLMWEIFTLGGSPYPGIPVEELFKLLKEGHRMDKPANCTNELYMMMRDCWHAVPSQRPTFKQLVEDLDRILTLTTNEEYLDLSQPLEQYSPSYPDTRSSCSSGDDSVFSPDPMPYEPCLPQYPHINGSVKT
Tyrosine-protein kinase Fes/Fps (Homo sapiens), sequence (P07332 whole entry): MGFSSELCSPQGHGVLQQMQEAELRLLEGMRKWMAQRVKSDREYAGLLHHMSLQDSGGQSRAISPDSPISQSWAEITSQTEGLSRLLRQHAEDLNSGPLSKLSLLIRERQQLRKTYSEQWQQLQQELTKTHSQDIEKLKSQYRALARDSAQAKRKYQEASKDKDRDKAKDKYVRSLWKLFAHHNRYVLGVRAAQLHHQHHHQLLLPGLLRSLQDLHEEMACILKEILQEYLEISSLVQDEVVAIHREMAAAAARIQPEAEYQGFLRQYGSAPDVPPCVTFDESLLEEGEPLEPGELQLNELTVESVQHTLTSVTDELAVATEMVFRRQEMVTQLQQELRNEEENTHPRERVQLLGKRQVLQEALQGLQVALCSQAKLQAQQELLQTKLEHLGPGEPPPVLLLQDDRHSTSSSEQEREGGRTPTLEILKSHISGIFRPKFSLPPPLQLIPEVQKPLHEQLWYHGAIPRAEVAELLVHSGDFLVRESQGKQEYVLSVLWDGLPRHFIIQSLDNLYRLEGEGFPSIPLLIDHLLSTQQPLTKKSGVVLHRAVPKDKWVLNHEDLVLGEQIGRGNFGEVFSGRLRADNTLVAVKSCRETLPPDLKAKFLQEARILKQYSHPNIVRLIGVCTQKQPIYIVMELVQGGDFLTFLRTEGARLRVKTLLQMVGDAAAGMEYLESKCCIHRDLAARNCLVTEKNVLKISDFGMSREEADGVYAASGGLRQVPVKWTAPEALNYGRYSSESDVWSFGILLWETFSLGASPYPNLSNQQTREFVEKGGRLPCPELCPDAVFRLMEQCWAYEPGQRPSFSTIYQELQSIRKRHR
Receptor tyrosine-protein kinase erbB-2 (Homo sapiens), sequence (P04626 whole entry): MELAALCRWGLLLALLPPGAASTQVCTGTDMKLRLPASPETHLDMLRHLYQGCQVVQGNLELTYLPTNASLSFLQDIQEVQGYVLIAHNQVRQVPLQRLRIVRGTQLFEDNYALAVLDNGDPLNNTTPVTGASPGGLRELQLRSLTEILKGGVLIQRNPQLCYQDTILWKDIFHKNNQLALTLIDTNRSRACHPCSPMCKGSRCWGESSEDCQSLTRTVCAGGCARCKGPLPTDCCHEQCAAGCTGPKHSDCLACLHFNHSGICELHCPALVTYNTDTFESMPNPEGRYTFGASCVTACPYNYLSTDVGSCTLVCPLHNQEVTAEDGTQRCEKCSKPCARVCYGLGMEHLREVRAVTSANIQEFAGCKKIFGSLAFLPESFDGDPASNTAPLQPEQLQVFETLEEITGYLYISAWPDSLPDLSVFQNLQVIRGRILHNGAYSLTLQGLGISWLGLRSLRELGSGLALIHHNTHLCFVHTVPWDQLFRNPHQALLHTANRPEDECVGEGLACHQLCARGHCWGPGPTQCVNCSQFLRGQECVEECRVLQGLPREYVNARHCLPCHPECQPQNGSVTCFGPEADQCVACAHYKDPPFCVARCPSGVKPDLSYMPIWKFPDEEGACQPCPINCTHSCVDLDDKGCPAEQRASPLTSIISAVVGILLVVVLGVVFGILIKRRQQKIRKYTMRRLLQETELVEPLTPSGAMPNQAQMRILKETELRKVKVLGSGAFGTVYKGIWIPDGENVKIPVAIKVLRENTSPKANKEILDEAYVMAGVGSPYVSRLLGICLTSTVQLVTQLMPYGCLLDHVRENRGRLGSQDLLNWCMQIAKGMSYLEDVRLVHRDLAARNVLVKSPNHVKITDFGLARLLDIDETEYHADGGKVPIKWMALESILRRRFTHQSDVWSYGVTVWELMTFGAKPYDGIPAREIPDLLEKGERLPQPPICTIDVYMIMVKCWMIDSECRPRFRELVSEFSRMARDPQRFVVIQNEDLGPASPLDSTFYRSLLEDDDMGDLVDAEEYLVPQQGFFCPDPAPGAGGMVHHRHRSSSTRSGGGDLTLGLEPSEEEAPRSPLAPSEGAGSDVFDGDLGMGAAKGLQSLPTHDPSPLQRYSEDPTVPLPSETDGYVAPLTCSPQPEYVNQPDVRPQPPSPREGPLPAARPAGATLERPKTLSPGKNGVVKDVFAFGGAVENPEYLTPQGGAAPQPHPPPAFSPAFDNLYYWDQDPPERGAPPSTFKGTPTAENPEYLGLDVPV

On to `CCn1c(-c2nonc2N)nc2cnc(Oc3cccc(NC(=O)c4ccc(OCCN5CCOCC5)cc4)c3)cc21`, for which the inhibition turned out to be 6.97% in [1]; 6.88% in assay [2]; 5.06% in assay [3]; 3.21% in assay [4]; 3.05% in [5]; 4.69% in assay [6]. In addition, the inhibition in [7] came to 2%; in assay [8], 5.15%; in [9], 10.4%; in assay [10], 3.9%; in [11] it was 2.2%; in assay [12] it was 2.8%. Further, the inhibition came to 2.83% in assay [13]; 1.76% in [14]; 5.99% in [15]; 4.83% in [16]; 3.45% in assay [17]; 3.36% in assay [18]. The inhibition in assay [19] was 1.9%; in assay [20] it was -4.45%.

As for `Cc1cccc(-c2n[nH]cc2-c2ccc3ncccc3n2)n1`, the inhibition in [1] is 5.67%; in assay [2], 2.71%; in assay [3] it was 1.95%; in assay [4], -0.2%; in assay [5], 2.61%; in assay [6], 1.42%. In addition, the inhibition in [7] is -0.81%; in [8], 2.27%; in assay [9], 4%; in assay [10], 0.04%; in [11], 0.01%; in [12], 0.45%. Moreover, the inhibition in assay [13] is -0.18%; in assay [14], -0.21%; in assay [15], 8.38%; in assay [16] it was 0.62%; in assay [17] it was 5.35%; in assay [18], 1.61%. Also, the inhibition worked out at 4.89% in [19] and 3.49% in [20].

Regarding `Nc1nc(-c2ccccn2)c(-c2ccc3ncccc3n2)s1`, the inhibition in assay [1] is 3.51%; in assay [2], 2.99%; in assay [3], 3.23%; in [4] it was 2.74%; in [5], 0.44%; in assay [6], 1.34%. Further, the inhibition stood at 4.11% in assay [7]; 7.11% in [8]; 8.52% in [9]; 0.93% in assay [10]; 6.59% in assay [11]; 2.12% in [12]. The inhibition is 3.07% in assay [13]; 7% in assay [14]; 5.84% in assay [15]; 3.92% in [16]; 7.02% in assay [17]; 5.15% in assay [18]. In addition, the results for the inhibition in assay [19] and in assay [20] were 4.97% and -1.61%, respectively.

For `O=C1NC(=O)C(N2CCc3ccccc32)=C1c1ccc(Cl)cc1`, the inhibition is 12.6% in [1]; 7.43% in [2]; 6.04% in assay [3]; 3.92% in assay [4]; 1.54% in assay [5]; 0.97% in [6]. Besides, the inhibition in assay [7] is -4.09%; in assay [8], 8.85%; in [9], 24%; in assay [10] it was 2.88%; in assay [11], 6.71%; in assay [12] it was 4.08%. For the same molecule, the inhibition turned out to be 7.35% in assay [13]; 5.27% in assay [14]; 13% in [15]; 6.84% in assay [16]; 14% in assay [17]; 8.07% in [18]. Further, the inhibition in [19] is 11.6%; in assay [20], -1.04%.

Consider `CS(=O)(=O)CCN(CC#N)Cc1ccc(-c2ccc3ncnc(Nc4ccc(OCc5cccc(F)c5)c(Cl)c4)c3c2)o1`, for which the inhibition in assay [1] was 4.79%; in assay [2] it was -1.45%; in assay [3], -0.8%; in assay [4] it was -2.59%; in assay [5], -3.31%; in [6], 12.4%. Moreover, the inhibition in assay [7] is 66.7%; in [8], 33.6%; in assay [9], 73.8%; in [10], -0.11%; in assay [11], 1.14%; in assay [12], 0.82%. For the same molecule, the inhibition is 0.27% in assay [13]; -3.34% in [14]; -4.3% in assay [15]; -1.21% in [16]; -2.13% in assay [17]; -1.19% in assay [18]. For the same molecule, the inhibition in assay [19] is -0.34%; in assay [20], 0.11%.

Regarding `CC1=C(C(=O)Nc2ccc3[nH]ncc3c2)C(c2ccc3ccccc3c2)CC(=O)N1` (stereo not given), the inhibition in assay [1] amounted to 8.42%; in [2] it was 4.2%; in [3] it was 4.54%; in assay [4] it was 3.21%; in assay [5], 3.76%; in [6], 0.89%. In addition, the inhibition in [7] was 2.88%; in assay [8] it was 12.7%; in assay [9] it was 39.6%; in assay [10], 2.1%; in assay [11], 7.14%; in assay [12], 1.76%. The inhibition in assay [13] came to 2.99%; in assay [14], 1.46%; in [15] it was 13.2%; in assay [16] it was 5.6%; in assay [17], 31.6%; in assay [18], 9.54%. Besides, the inhibition in assay [19] came to 22.8%; in assay [20], 0.62%.

`Nc1nc(-c2ccc3c(c2)C(=Cc2cc(Br)c(O)c(Br)c2)C(=O)N3)cs1`: the inhibition in assay [1] is -1.17%; in assay [2] it was -1.61%; in assay [3], -4.71%; in assay [4], -0.3%; in [5], -2.45%; in assay [6], -4.27%. Also, the inhibition was 2.84% in assay [7]; -6.34% in assay [8]; -0.4% in assay [9]; 5.18% in assay [10]; 3.05% in [11]; -2.93% in assay [12]. Moreover, the inhibition is -3.65% in [13]; -5.75% in assay [14]; -1.36% in assay [15]; -1.12% in assay [16]; 1.88% in assay [17]; -0.11% in assay [18]. In addition, the inhibition in assay [19] was 1.45%; in [20], -4.66%.

In general, inhibition refers to the relative decrease from the control value, in per cent.
